Source: the supplement of paper PMC11732987, “Enantioselective OTUD7B fragment discovery through chemoproteomics screening and high-throughput optimisation” (Communications Chemistry, 2025)

Key:
Experiment in all cases: log2 ratio of Biotin-Ahx-Ub-VS probe labelling (fragment/DMSO); higher = less target engagement (more negative = stronger competition), active = hit call of the paper (q ≤ 0.05, log2 ratio ≤ -1)
Conditions in all cases: compound concentration: 200 uM; treatment time: 3 h
USP42 = target: T1, USP42 (UniProt Q9H9J4)
T1 sequence (whole entry): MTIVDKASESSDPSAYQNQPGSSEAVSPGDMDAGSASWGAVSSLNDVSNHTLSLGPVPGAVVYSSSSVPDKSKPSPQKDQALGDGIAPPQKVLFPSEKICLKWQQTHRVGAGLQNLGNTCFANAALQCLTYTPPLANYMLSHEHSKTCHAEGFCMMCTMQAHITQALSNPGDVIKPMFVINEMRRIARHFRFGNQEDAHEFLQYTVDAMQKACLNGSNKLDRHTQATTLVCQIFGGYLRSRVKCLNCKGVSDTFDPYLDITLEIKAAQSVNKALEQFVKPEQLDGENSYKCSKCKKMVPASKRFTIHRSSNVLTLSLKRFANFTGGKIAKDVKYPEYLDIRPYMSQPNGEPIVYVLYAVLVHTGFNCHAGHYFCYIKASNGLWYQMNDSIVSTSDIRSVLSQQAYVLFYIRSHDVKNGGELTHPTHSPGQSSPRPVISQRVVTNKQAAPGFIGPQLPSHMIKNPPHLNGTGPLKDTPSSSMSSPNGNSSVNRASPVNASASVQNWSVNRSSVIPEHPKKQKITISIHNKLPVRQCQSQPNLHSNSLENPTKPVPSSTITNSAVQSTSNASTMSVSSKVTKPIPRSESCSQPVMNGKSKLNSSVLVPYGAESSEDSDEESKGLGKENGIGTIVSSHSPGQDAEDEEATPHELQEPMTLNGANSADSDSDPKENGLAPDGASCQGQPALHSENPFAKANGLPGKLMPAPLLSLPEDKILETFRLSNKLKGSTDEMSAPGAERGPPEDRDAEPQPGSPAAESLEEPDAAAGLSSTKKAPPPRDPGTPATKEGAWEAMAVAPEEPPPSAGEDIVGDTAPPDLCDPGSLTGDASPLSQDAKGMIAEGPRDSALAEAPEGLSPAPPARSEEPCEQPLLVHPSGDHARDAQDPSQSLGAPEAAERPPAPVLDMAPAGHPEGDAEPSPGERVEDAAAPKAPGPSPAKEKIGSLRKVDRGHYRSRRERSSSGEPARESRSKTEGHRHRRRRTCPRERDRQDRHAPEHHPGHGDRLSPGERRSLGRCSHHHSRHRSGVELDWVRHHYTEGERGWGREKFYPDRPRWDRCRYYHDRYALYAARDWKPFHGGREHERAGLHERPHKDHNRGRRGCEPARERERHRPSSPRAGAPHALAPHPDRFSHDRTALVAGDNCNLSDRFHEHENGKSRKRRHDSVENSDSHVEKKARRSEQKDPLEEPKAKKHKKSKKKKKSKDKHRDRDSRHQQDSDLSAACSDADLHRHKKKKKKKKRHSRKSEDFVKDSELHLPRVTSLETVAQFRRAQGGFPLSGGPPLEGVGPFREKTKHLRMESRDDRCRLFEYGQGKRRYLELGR
Summary of the method: (§1)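 In triplicate, 495 µg of HEK293T lysate per sample was incubated with fragment at 200 µM or vehicle for 3 h. Biotin-Ahx-Ub-VS was then added to 0.5 µM final for 1 h, and labelled DUBs were captured with NeutrAvidin, digested with LysC and trypsin, and measured by diaPASEF LC-MS/MS. Data are average log2 fragment/vehicle ratios by unpaired t-test from global-median-normalised Spectronaut label-free quantities, restricted to proteins with ≥2 unique peptides.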

USP46 = USP46 (UniProt P62068)
Summary of the method: as §1

USP47 = target: T2, USP47 (UniProt Q96K76)
T2 sequence (whole entry): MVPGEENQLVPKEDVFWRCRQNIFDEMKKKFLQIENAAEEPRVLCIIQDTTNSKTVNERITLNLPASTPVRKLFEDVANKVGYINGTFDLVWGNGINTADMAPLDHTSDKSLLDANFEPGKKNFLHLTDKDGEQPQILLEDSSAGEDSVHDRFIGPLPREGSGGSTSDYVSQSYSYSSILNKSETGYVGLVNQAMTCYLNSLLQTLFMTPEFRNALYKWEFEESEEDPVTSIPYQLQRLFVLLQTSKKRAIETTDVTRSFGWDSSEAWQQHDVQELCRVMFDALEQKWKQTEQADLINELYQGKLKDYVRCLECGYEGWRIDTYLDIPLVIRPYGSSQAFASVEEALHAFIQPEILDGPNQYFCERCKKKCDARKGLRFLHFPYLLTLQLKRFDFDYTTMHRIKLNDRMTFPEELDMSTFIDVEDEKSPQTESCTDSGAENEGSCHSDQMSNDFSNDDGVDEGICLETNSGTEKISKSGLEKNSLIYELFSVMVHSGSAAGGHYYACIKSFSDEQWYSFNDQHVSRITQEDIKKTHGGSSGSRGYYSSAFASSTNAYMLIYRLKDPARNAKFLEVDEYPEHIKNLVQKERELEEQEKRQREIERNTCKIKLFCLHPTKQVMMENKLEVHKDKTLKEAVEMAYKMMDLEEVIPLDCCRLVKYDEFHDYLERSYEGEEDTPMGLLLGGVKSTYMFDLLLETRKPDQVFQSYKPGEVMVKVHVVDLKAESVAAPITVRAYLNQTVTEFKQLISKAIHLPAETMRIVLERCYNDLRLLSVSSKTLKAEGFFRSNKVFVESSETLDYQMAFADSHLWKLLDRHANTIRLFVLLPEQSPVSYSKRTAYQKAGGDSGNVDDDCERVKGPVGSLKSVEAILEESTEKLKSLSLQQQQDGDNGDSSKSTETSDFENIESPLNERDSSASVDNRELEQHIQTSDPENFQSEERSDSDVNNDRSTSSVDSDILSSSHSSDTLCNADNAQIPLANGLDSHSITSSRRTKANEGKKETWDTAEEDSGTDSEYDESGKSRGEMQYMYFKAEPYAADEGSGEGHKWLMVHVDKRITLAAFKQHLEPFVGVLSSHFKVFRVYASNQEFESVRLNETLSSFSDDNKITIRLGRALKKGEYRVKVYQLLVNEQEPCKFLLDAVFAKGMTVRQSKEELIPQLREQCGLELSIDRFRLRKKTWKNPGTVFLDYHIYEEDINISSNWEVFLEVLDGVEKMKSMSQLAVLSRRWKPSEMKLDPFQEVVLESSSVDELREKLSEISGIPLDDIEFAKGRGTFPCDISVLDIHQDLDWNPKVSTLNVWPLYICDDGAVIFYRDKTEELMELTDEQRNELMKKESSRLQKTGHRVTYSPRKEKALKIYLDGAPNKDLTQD
Summary of the method: as §1

USP48 = target: T3, USP48 (UniProt Q86UV5)
T3 sequence (whole entry): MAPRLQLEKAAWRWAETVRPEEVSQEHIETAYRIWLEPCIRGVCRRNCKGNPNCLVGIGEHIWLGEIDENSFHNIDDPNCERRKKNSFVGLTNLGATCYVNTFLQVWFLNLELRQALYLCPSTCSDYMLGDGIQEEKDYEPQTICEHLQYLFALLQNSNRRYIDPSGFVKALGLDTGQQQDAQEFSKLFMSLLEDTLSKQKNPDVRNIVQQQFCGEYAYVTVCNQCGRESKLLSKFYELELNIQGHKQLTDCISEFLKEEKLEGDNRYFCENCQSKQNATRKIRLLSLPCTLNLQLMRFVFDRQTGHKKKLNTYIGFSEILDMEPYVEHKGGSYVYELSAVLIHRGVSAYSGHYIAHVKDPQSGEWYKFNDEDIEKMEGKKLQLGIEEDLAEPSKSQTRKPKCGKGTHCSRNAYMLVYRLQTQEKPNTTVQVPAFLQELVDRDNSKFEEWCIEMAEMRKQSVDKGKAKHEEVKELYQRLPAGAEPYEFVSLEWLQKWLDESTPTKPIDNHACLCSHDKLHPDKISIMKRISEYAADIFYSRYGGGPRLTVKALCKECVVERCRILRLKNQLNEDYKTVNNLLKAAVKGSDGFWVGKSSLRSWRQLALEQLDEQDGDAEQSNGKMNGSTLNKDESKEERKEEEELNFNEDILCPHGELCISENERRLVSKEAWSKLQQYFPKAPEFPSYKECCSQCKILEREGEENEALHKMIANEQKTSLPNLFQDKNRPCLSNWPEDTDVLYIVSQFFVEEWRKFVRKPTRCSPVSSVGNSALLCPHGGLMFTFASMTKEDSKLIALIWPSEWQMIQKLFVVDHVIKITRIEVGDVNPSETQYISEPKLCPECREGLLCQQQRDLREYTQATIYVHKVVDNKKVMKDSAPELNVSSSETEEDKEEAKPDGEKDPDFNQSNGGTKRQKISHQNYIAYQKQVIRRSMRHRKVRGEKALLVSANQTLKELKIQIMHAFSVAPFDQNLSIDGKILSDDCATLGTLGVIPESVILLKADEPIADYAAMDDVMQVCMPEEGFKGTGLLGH
Summary of the method: as §1

USP5 = target: T4, USP5 (UniProt P45974)
T4 sequence (whole entry): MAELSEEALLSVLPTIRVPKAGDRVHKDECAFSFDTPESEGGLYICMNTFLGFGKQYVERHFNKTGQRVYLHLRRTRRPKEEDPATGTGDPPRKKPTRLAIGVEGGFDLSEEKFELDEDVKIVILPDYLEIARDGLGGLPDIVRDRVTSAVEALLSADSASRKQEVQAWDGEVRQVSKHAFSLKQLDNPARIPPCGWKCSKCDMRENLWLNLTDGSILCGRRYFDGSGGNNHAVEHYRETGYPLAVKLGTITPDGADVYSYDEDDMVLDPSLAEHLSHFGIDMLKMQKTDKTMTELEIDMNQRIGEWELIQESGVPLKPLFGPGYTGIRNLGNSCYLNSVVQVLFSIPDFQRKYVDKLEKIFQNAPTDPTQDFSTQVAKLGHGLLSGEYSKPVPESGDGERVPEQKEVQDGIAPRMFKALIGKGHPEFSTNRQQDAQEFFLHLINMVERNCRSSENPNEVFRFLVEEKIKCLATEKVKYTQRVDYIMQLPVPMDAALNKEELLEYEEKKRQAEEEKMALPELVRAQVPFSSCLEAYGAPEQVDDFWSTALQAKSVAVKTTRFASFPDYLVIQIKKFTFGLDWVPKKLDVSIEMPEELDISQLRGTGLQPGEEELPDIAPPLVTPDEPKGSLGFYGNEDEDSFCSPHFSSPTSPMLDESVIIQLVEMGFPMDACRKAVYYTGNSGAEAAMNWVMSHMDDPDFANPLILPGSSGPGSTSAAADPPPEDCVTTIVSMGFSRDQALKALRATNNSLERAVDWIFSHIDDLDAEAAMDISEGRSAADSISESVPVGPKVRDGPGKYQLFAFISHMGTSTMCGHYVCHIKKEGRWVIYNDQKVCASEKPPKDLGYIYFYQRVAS
Summary of the method: as §1

USP54 = USP54 (UniProt Q70EL1)
Summary of the method: as §1

USP7 = USP7 (UniProt Q93009)
Summary of the method: as §1

USP8 = target: T5, USP8 (UniProt P40818)
T5 sequence (whole entry): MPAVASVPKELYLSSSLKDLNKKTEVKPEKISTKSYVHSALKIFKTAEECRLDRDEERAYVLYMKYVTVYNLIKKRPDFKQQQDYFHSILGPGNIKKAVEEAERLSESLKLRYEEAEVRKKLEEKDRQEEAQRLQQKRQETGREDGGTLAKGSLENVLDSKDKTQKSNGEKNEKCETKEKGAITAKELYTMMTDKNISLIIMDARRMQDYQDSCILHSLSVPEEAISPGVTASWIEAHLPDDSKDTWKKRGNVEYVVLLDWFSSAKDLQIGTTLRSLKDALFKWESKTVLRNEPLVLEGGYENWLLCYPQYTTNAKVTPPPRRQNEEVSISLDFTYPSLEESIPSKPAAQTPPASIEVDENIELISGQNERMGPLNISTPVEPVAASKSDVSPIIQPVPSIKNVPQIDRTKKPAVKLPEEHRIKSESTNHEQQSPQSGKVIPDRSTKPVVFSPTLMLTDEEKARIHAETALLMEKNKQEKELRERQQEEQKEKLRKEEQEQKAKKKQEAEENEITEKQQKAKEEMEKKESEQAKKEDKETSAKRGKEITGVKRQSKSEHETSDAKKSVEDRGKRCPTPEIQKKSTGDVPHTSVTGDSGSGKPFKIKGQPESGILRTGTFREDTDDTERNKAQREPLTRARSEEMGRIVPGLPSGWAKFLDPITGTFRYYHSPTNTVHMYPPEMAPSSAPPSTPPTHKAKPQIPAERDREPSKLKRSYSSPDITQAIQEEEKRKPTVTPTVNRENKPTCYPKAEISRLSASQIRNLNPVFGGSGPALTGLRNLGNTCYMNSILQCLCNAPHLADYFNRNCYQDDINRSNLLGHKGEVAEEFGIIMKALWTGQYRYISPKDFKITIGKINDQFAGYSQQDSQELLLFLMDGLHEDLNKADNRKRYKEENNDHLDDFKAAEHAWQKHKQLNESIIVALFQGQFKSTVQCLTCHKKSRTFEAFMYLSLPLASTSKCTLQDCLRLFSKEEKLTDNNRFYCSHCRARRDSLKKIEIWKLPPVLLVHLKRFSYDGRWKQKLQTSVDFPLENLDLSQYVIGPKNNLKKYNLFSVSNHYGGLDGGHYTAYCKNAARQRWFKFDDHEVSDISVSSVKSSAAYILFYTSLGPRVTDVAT
Summary of the method: as §1

USP9X = USP9X (UniProt Q93008)
Summary of the method: as §1

UniProt O00487 = target: UniProt O00487
Summary of the method: as §1

Measured: log2 ratio of Biotin-Ahx-Ub-VS probe labelling

UniProt O00487, sequence (O00487 whole entry): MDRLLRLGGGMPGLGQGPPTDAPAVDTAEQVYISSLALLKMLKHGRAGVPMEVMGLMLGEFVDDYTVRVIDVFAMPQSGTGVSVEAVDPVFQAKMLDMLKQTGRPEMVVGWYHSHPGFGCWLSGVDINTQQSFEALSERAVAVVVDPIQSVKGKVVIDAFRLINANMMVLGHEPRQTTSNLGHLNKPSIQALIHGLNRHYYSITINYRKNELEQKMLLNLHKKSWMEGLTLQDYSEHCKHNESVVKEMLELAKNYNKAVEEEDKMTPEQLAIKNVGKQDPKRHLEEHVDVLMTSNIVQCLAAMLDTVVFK
USP54, sequence (Q70EL1 whole entry): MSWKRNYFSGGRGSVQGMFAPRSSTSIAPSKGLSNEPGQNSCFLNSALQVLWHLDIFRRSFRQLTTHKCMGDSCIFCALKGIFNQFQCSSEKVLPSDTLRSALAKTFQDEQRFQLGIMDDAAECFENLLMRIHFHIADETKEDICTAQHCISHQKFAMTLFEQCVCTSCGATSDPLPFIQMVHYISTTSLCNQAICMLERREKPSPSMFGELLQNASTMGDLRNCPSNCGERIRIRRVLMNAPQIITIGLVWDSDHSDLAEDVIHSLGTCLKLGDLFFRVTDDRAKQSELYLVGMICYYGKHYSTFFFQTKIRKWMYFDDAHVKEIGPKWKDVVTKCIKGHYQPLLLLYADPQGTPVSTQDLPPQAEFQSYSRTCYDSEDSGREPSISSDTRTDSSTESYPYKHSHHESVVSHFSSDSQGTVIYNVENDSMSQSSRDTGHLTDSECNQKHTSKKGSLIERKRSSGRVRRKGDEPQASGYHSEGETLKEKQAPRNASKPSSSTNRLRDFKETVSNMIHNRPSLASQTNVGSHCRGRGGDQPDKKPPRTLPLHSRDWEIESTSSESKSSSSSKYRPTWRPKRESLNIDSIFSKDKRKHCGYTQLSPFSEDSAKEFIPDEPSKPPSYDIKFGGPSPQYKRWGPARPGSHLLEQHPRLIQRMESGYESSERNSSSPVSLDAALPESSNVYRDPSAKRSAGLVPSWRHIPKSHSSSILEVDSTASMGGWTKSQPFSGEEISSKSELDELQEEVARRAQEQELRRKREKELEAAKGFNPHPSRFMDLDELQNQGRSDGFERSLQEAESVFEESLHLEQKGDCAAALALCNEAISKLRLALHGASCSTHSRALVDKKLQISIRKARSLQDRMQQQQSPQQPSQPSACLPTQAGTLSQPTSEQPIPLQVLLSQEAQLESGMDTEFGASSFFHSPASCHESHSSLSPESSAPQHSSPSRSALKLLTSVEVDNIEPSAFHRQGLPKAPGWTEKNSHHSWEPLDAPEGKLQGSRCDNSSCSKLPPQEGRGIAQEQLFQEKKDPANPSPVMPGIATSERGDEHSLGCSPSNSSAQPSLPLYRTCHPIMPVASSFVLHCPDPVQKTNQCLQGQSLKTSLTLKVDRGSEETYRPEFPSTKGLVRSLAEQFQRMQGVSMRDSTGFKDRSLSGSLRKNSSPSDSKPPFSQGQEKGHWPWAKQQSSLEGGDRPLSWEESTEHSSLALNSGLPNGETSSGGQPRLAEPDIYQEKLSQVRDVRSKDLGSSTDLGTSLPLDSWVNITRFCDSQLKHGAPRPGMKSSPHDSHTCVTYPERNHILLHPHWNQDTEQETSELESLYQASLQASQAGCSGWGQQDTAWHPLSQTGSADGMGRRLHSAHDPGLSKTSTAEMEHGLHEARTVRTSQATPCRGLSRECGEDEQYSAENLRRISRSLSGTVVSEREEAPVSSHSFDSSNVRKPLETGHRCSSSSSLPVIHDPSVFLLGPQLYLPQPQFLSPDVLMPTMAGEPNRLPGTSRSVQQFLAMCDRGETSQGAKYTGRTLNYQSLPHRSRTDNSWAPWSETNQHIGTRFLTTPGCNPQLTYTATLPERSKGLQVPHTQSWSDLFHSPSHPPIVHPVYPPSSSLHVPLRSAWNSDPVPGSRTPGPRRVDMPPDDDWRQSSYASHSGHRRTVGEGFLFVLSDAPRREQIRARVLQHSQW
USP9X, sequence (Q93008 whole entry): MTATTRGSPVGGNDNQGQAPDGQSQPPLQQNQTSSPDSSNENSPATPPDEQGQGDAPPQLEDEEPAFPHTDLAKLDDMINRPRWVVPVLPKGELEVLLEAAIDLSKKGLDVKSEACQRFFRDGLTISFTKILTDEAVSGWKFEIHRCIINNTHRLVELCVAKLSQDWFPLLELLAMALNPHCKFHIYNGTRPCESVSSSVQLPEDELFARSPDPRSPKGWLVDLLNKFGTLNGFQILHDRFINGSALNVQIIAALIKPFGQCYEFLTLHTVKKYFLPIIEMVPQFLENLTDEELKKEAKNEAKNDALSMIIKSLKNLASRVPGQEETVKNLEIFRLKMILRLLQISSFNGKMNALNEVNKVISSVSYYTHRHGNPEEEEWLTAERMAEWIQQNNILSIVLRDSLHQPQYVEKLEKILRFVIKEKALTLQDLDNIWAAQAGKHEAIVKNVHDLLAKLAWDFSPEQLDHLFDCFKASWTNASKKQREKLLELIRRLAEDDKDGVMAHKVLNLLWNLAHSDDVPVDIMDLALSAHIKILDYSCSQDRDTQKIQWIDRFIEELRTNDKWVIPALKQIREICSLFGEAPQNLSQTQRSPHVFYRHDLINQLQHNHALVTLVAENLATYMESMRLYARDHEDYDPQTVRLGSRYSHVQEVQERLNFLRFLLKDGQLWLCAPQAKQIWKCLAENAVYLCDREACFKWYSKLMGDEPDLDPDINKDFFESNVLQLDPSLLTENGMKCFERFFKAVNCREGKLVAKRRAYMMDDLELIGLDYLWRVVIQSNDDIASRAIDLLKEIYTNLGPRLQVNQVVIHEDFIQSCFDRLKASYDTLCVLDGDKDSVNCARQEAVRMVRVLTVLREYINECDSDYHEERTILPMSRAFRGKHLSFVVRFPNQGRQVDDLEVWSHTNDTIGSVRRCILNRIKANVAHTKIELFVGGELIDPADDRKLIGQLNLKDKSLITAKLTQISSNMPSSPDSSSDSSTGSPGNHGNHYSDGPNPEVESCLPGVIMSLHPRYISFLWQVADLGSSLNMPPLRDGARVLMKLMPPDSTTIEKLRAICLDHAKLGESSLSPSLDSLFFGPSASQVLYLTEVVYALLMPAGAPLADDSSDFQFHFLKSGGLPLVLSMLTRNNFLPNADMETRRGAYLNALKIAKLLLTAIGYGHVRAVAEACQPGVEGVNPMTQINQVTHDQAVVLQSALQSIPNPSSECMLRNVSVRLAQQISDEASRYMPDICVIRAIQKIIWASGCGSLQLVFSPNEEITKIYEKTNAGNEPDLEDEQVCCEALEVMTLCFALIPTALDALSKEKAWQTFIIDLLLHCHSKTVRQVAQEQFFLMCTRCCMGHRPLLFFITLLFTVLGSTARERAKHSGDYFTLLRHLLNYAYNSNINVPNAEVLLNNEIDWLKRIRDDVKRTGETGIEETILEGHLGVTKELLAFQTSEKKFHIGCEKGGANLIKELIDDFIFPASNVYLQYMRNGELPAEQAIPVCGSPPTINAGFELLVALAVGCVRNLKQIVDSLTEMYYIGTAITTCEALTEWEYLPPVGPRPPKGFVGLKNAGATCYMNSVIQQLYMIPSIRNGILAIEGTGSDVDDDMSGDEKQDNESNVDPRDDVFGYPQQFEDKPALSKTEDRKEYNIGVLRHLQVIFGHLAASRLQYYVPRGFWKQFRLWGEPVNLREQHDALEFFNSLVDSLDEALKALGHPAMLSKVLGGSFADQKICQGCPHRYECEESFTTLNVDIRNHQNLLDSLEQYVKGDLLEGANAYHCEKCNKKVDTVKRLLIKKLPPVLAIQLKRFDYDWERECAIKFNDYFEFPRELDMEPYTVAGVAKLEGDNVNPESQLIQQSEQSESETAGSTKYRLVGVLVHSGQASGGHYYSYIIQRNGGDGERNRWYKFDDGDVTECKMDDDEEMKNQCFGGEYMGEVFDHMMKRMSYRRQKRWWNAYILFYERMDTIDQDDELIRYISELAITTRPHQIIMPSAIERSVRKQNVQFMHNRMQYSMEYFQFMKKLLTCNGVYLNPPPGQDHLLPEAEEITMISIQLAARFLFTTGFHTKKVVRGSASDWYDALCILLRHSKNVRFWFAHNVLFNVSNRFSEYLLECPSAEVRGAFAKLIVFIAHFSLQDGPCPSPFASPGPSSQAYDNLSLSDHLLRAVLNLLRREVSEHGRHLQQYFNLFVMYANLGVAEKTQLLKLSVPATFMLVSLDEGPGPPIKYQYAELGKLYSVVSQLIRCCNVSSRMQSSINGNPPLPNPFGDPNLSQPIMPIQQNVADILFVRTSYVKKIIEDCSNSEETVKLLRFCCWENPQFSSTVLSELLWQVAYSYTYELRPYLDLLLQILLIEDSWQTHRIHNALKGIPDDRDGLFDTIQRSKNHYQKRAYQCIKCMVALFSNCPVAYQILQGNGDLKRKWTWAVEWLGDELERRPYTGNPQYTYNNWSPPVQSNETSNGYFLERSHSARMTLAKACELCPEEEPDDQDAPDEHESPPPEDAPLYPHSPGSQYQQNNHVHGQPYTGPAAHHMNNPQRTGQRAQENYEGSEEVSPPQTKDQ
USP46, sequence (P62068 whole entry): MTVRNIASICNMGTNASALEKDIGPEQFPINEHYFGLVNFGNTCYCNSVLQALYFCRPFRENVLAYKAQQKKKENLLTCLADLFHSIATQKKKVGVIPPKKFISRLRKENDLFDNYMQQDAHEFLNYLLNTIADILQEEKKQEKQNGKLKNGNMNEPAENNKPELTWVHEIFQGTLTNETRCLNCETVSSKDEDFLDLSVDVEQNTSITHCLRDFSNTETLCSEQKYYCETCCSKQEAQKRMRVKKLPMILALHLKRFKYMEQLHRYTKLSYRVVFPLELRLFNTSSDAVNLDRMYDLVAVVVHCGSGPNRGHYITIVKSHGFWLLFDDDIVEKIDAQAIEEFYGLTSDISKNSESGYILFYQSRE

O=C(CCl)NCc1ccc2c(c1)OCO2
inactive: USP42 0.271 | USP46 0.12 | USP47 0.0619 | USP48 -0.33 | USP5 0.376 | USP54 0.581 | USP7 -0.297 | USP8 -0.155 | USP9X -0.147 | UniProt O00487 -0.108
